# Bioassay records as filed in PubChem BioAssay.
# Hits are enriched below; roughly 2% of the tested compounds scored in any of these assays.
# ADAM17 inh: inhibitors of human ADAM17. P78536. recombinant ADAM17, EDANS/DABCYL FRET peptide cleavage. inhibition, % at 6.95 µM. 0.83% of 370,000 active. AID 720648;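 active = inhibition above the mean of compounds lying between control limits plus 3 SD, set per campaign, cut at about 8.5% in these data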;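 note: 0% = DMSO-only wells as the low control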
# Target sequence (P78536 215-824 limits assumed): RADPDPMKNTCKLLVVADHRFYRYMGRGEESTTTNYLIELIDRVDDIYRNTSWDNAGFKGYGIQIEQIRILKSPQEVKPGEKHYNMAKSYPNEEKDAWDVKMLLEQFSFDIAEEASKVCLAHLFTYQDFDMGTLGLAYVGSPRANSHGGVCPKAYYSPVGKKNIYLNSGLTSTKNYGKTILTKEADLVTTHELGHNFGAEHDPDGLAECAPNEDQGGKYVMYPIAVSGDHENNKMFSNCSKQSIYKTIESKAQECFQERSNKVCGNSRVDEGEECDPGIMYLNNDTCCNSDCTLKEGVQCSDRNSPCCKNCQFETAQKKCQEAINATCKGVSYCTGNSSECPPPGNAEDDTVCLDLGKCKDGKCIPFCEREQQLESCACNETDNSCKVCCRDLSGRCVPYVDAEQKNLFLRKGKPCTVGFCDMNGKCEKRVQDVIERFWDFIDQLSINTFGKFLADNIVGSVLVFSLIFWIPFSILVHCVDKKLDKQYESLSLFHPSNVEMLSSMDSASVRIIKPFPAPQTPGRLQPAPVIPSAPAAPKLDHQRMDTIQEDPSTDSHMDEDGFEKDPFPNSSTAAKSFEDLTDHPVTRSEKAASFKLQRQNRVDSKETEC
# ADAM10 inh: inhibits human ADAM10; O14672; recombinant ADAM10, EDANS/DABCYL FRET peptide cleavage, 3 h; inhibition, % at 7 µM; 0.62% of 370,000 active; AID 720582;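 active = inhibition above a per-campaign cutoff equal to the mean of compounds falling between control-based bounds plus 3 SD, cut at about 20% in these data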;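 note: 0% = DMSO wells while the 100% control is not disclosed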
# GC-A act: GC-A (human) enzyme activation. P16066. HEK293 GC-A cells, cGMP TR-FRET, EC30 ANP; 0% at EC30 ANP, 100% saturating ANP. activation, % at 10 µM. 0.14% of 370,000 active; in the data active = activation above about 40%
# FAS-TE inh: blocks the thioesterase domain of human fatty acid synthase. AID 602261. 0.67% of 360,000 active. recombinant FAS-TE, OMFH fluorogenic substrate, fluorescence endpoint. inhibition, % at 15 µM;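 active = compounds whose normalised, plate-corrected inhibition of enzyme fluorescence in the single-dose primary screen is 50% or more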;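 note: 0% = DMSO with enzyme and 100% = substrate without enzyme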
# GC-B act: GC-B (human) receptor activation; activation, % at 10 µM; 0.11% of 370,000 active; P20594; HEK293-GC-B cells, CNP EC30, cGMP TR-FRET; 0% at EC30 CNP, 100% saturating CNP;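 active = activation at 10 µM reaching about 35% in either raw or pattern-adjusted values, limit read from the data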
# FAS-TE inh conf: FAS thioesterase (human) inhibition, confirmation. 45% of 2,300 active. shares compounds with FAS-TE inh. inhibition, % at 15 µM. recombinant FAS-TE, OMFH fluorogenic substrate, fluorescence;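 active = compounds inhibiting the enzyme by at least 50% at 15 µM in any one of the replicates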;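 note: 0% = enzyme with DMSO only and 100% = wells lacking enzyme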
# Starred values were filed as active, the others as inactive; x = no result given.
SMILES,ADAM17 inh,ADAM10 inh,GC-A act,FAS-TE inh,GC-B act,FAS-TE inh conf
CCOC(=O)[C@@H]1[C@H]2COc3ccc(Br)cc3[C@@H]2N2C(=O)N(c3ccc(C)cc3)C(=O)[C@@]12C,-1,14,-6,18,-2,x
CC(=O)N(C)c1ccc(N=Nc2c(C)[nH]n(-c3ccccc3)c2=O)cc1,-1,3,1,3,0,x
O=C(/C=C/c1cccc([N+](=O)[O-])c1)N1CCN(c2ccccn2)CC1,1,-3,0,51*,2,42
CC1CCN(S(=O)(=O)c2ccc(NC(=O)Cn3nnc(-c4ccccc4)n3)cc2)CC1,10*,19,-5,3,0,x
CS(=O)(=O)N1CCc2cc(-c3csc(NC(=O)Cc4cccs4)n3)ccc21,2,8,-1,62*,5,29*
CC(C)(C)OC(=O)/C=C/[C@@H](CC1CCCC1)Sc1ccc(C(C)(C)C)cc1,-2,1,-1,x,2,x
O=C(Nc1nc2c(F)cccc2s1)C1CC1,-1,-14,29,-6,2,x
Cc1c(Cl)ccc2c1NC(=O)[C@]21N[C@@H](Cc2ccccc2)[C@H]2C(=O)N(c3ccc(F)cc3)C(=O)[C@H]21,7,12,2,76*,9,20
O=C(NCc1ccc(C(=O)N2CCOCC2)cc1)c1cccc(Br)c1,-2,-5,1,x,7,x
COc1ccc(CNS(=O)(=O)c2cc(Br)ccc2Br)c(OC)c1,8,14,-8,x,-8,x
C[C@@]12C(=O)N(Cc3ccc(F)cc3)CC(=O)N1[C@H]1c3cc(Cl)ccc3OC[C@@H]1[C@@H]2c1ccccc1,1,3,-6,84*,-11,37
Cc1ccc(C(=O)N2CCC3(CC2)Oc2ccc(F)cc2C(=O)C32CC(c3ccc(Cl)cc3)=NO2)s1 (centres undefined),0,8,-3,87*,1,22
N#Cc1cc(-c2ccccc2)nc(Oc2ccc(Cl)cc2)n1,-2,-3,13,65*,-4,53*
O=C(c1cc(F)cc(F)c1)N1CCCC(c2nc(-c3cccs3)no2)C1 (centres undefined),-1,-2,0,x,-5,x
CCOC(=O)CC[C@@]1(C(=O)OCC)C[C@@H](CC(=O)NCCCOC)C(=O)N2CCCC=C21,-3,-3,1,x,1,x
Cc1ccc(S(=O)(=O)N2C[C@H]3[C@H]4C(=O)N(c5ccccc5)C(=O)[C@H]4CC(=O)[C@H]3[C@@H]2c2cccc3ccccc23)cc1,4,12,2,84*,3,46*
CC(C)c1ccc(NC(=O)C2Cc3c(-c4cccc(F)c4)ccnc3O2)cc1 (centres undefined),6,1,0,50*,-2,42
CC(=O)Nc1ccc(C(=O)OCC(=O)NCc2cccs2)cc1,-1,-10,-1,-9,68*,x
O=C1c2cccc3c(N4CCOCC4)c([N+](=O)[O-])cc(c23)C(=O)N1c1cccc2ccccc12,-1,3,-1,77*,4,25
O=C(NNc1ccc([N+](=O)[O-])cc1[N+](=O)[O-])C1C2CCCCC21 (centres undefined),-1,6,0,62*,8,23
CC(=O)Nc1sc2c(c1C#N)CCCC2,-1,-2,-3,-6,-7,x
C[C@@]12C(=O)Nc3cc(F)ccc3C(=O)N1[C@H]1c3ccccc3OC[C@@H]1[C@@H]2c1ccccc1,x,x,x,69*,x,48*
C=CCN(CC=C)CC(O)Cn1c2ccccc2c2ccccc21 (centres undefined),-5,-7,-14,4,-5,x
COC(=O)c1ccc(C2c3c(oc4ccc(Cl)cc4c3=O)C(=O)N2CCN2CCOCC2)cc1 (centres undefined),-14,-25,4,54*,-7,62*
O=C(NCCc1ccccc1)/C(=C\c1cccc([N+](=O)[O-])c1)NC(=O)c1ccco1,0,-11,-1,83*,1,77*
SMILES,ADAM17 inh,ADAM10 inh,GC-A act,FAS-TE inh,GC-B act,FAS-TE inh conf
CCc1cccc(NC(=O)COC(=O)c2cc([N+](=O)[O-])ccc2N2CCOCC2)c1,-2,-4,0,87*,4,89*
ClCc1csc(-c2ccc(Cl)cc2)n1,-3,5,1,6,7,x
CCC(C)NC(=O)c1ccc2c(c1)N(Cc1ccccc1)C(=O)CS2 (centres undefined),-6,-1,-5,5,-3,x
CCOC(=O)[C@H]1[C@H]2COc3ccc(Br)cc3[C@@H]2N2C(=O)c3ccc(F)cc3NC(=O)[C@@]12C,2,6,2,20,0,x
COc1ccc(OC)c(S(=O)(=O)ON2C(=O)c3ccccc3C2=O)c1,-38,-89,44*,79*,44*,66*
COc1cccc(-c2cc(C(=O)Nc3ccccc3)c3ccccc3n2)c1,2,6,8,32,2,x
Cc1cc2ncn(/N=C/c3ccc(-c4ccccc4)o3)c2cc1C,-2,-2,-3,50*,-12,47
CC(C)(C)c1ccc(/C=N/NC(=S)NC2CCCCC2)cc1,4,1,-1,53*,7,45*
O=S(=O)(c1cccs1)N1CCN(c2ccc(Cl)cc2)CC1,-1,-9,1,26,-4,x
O=C(CN1CCC(NC(=O)Nc2ccc(Cl)cc2)CC1)Nc1ccc2c(c1)OCCO2,0,-1,1,x,-8,x
O=C(O)CCN(CCC(=O)O)S(=O)(=O)c1ccccc1,-4,1,7,-4,1,x
O=C(COc1ccc(F)c(Cl)c1)N[C@H]1CCCN(CC2CC2)C1,-2,1,-4,x,-7,x
CCOC1=C2CN(S(=O)(=O)c3ccc(C)cc3)[C@@H](c3cccc4ccccc34)C[C@H]2[C@H]2C(=O)N(c3ccccc3)C(=O)[C@H]2C1,-1,-3,5,88*,1,6
COc1ccc(NC(=O)Nc2ccc3c(c2)C(=O)N([C@H](C)CO)C[C@H](C)[C@@H](CN(C)Cc2ccc(Cl)c(Cl)c2)OCCCC[C@@H](C)O3)cc1,5,21*,-2,62*,6,8
